Screening results from PubChem BioAssay.
Most compounds without a hit are left out; they make up all but 4.1% or so of the library.
hgDAF12 agonist: agonists of H. glycines DAF-12 nuclear receptor. HEK293 GAL4-hgDAF12 UAS-luciferase reporter, agonist luminescence; normalized to butyrate control. activation, % at 6.8 µM. 370,000 tested, 1.8% active;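 active = activation above a cutoff set at the mean of all screened compounds plus 3 SD, cut at about 10% in these data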;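 note: 0% = DMSO wells and 100% = sodium butyrate wells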
hcDAF12 agonist: activators of H. contortus DAF-12 nuclear receptor | HEK293 hcDAF-12 lit1-tk-luc reporter, luminescence; 0% DMSO, 100% Δ7-dafachronic acid | activation, % at 6.8 µM | 370,000 tested, 1.4% active | AID 652067;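 active = activation above the mean of all tested compounds plus 3 SD, cut at about 5.5% in these data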;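 note: 100% = response to 3 µM Δ7-dafachronic acid high control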
DAX1 inh-1: NR0B1 (DAX1) inhibition; P51843; HEK293 Gal4-DAX1 luciferase reporter, luminescence; inhibition, % at 6.75 µM; 340,000 tested, 0.99% active;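 active = inhibition above the mean over all tested compounds plus 3 SD, cut at about 4.2% in these data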;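 note: 0% = DAX1-transfected cells with DMSO and 100% = empty-vector control cells with DMSO; inhibition shows as a rise in luminescence from relieved DAX1 repression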
Target sequence (P51843 207-470 limits assumed): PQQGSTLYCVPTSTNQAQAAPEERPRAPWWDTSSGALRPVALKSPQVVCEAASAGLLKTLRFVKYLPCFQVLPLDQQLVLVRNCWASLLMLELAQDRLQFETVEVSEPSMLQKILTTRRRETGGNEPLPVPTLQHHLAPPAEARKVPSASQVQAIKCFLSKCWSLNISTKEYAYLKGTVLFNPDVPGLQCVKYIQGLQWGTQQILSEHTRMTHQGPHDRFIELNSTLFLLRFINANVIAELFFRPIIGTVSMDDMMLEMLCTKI
ssDAF-12 act: activates DAF-12 receptor from parasite S. stercoralis; HEK293 ssDAF-12/GRIP1 lit1-tk-luc reporter, luminescence; % of 3 µM dafachronic acid response; activation, % at 6.8 µM; 370,000 tested, 1% active;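 active = activation above the mean over all tested compounds plus 3 SD, cut at about 0.9% in these data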;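 note: 0% = DMSO-only wells and 100% = 3 µM delta7-dafachronic acid wells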
DAX1 inh-2: blocks DAX1 repression of SF-1 activated StAR promoter. HEK293T StAR-luciferase reporter, SF-1/DAX-1 repression relief. inhibition, % at 6.8 µM. 370,000 tested, 1.1% active;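 active = inhibition above the mean over all tested compounds plus 3 SD, cut at about 3.6% in these data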;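 note: 0% = DAX-1 cells with DMSO and 100% = cells lacking DAX-1 with DMSO; higher inhibition means more luminescence from relief of DAX-1 repression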
* hit, by the source's call; nt = not tested or not shown.

SMILES | hgDAF12 agonist | hcDAF12 agonist | DAX1 inh-1 | ssDAF-12 act | DAX1 inh-2
COc1ccc(N2CCN(CC(=O)Nc3ccc(C)cc3)CC2)cc1 | 0 | -2 | 0 | -1 | 0
CCOc1ccc2nc(N3CCC(C(=O)NCCCN4CCOCC4)CC3)sc2c1 | 12* | 2 | 2 | -1 | 0
CN(C)c1cccc(O)c1 | 3 | 0 | 0 | 0 | 2
CCOc1ccc(S(=O)(=O)Nc2cc(SCC(=O)O)c(O)c3ccccc23)cc1 | -4 | 0 | 0 | 1.5* | -1
COc1ccc(NC(=O)c2ccc3nc(C)sc3c2)cc1 | 4 | 1 | 2 | 0 | 0
O=C(O)c1ccc2c(c1)S(=O)(=O)N=C1CCCCCN12 | -2 | -2 | 5.1* | -1 | 0
CCN(CC)S(=O)(=O)c1ccc(NC(=O)COC(=O)CCc2cc(OC)c(OC)c(OC)c2)cc1 | 2 | -2 | -1 | -1 | 0
Cc1nc2ccc(S(=O)(=O)NCC(=O)N3CCc4ccccc43)cc2s1 | 0 | 3 | 1 | 0.9* | 1
O=C1C(=Cc2cccc(Cl)c2)CCc2ccccc21 | 7 | 1 | nt | -1 | 1
O=C(CCCc1ccccc1)Nc1nnc(C(F)(F)F)s1 | -3 | 0 | -1 | -1 | -1
Cc1ccc(S(=O)(=O)N[C@@H](CC(C)C)C(=O)N2CCC(C(=O)N[C@@H](Cc3ccccc3)C(=O)O)CC2)cc1 | 0 | 0 | 6.9* | -1 | 0
O=C(NNC(=S)Nc1ccccc1)C1CC1 | -2 | 1 | 1 | -2 | 1
CN(NC1OC(=O)c2ccccc21)c1ncc(Cl)cc1C(F)(F)F (stereo unspecified) | 0 | 0 | nt | -1 | -1
COc1cccc2cc(-c3nc4ccccc4o3)c(=O)oc12 | 11* | 2 | 4.4* | 0 | 2
O=C(Nc1ccc(O)cc1)C1CCCN1S(=O)(=O)c1ccc(F)cc1 (stereo unspecified) | -2 | -1 | 4.6* | 0 | -1
CC(C)NC(=O)N[C@@H]1C[C@@H]2O[C@H](CO)CC[C@@H]2O[C@@H]1CCc1ccc(-c2ccccc2F)cc1 | 0 | -1 | nt | -1 | -1
CC1CC(=O)c2cnc(Nc3cccc(C(F)(F)F)c3)nc2C1 (stereo unspecified) | 0 | 0 | 3 | -1 | 0
CSc1ccc(-c2nnn(Cc3ccccn3)n2)cc1 | 12* | 0 | 1 | 0 | 2
O=C(N[C@@H](Cc1cccnc1)C(=O)N1CCC[C@H]1C(=O)NCc1ccccc1)c1ccccc1 | 3 | -1 | nt | 0 | 1
Cc1oc2c(c1C(=O)NC(Cc1c[nH]c3ccccc13)C(=O)O)CCCC2 (stereo unspecified) | 4 | 2 | 0 | 0 | 0
COc1ccc(NC(=O)/C(C#N)=C\c2ccc(N3CCOCC3)o2)cc1 | 13* | 1 | 0 | -1 | 0
CCCN1CCC(=O)N(CCSc2ccccc2)CC1 | 11* | 3 | 4 | 0 | 1
COc1ccccc1NC(=S)NNC(=O)c1ccccc1 | 11* | 0 | 1 | 0 | 2
O=C(COC(=O)c1c[nH]c2ccccc12)NCc1ccccc1 | 1 | 1 | 4.7* | -1 | 0
NC(=O)C1CCN(C2CC(=O)N(Cc3cccs3)C2=O)CC1 (stereo unspecified) | -1 | 0 | 2 | 1.2* | 0
SMILES | hgDAF12 agonist | hcDAF12 agonist | DAX1 inh-1 | ssDAF-12 act | DAX1 inh-2
COc1ccc(NC(=O)O/N=C/c2ccncc2)cc1 | 7 | 1 | 4.6* | -1 | 1
Cc1[nH]c2ccccc2c1/C=N/NC(=O)c1ccc(N)cc1 | 2 | 5 | 1 | 0 | 0
Cc1ccc(/C=C2\SC(=S)N(/N=C/c3cc([N+](=O)[O-])ccc3O)C2=O)o1 | nt | nt | -1 | nt | nt
O=C1Nc2ccccc2/C1=N\N=C\c1ccc(O)c(O)c1 | 0 | 3 | 4.5* | -1 | 0
COC(=O)C(Cc1c[nH]c2ccccc12)NC(=O)C(=O)c1c[nH]c2ccccc12 (stereo unspecified) | 3 | 5.9* | 0 | 0 | 0
CCn1c(SCC(=O)NCCc2ccc(OC)c(OC)c2)nc2c([nH]c3ccccc32)c1=O | 3 | 4 | 0 | 1 | 0
COC(=O)Nc1ccc2c(c1)OCO2 | 5 | 0 | 0 | -1 | 1
Cc1ccc(C(=O)C(C)OC(=O)Cc2c[nH]c3ccccc23)cc1 (stereo unspecified) | -3 | 3 | 0 | 0.9* | 0
COc1ccc(OC)c2sc(NC(=O)c3cccc(N4C(=O)CCC4=O)c3)nc12 | 6 | 1 | 4.5* | -1 | 1
COC(=O)Cn1c(C(O)c2ccccc2)nc2ccccc21 (stereo unspecified) | -1 | 2 | 3 | 1.7* | 0
COc1cccc(NC(=O)c2nnn(CCc3ccccc3)c2N)c1 | 9 | 0 | 6.0* | -1 | 0
Cc1cn([C@H]2C[C@H](O)[C@@H](CNC(=O)CNC(=O)CN)O2)c(=O)[nH]c1=O | 1 | 0 | 0 | -1 | -2
Cc1cccc(C)c1NC(=O)CNC(=O)CN1C(=O)NC2(CCc3ccccc32)C1=O (stereo unspecified) | 0 | -1 | 1 | -1 | 2
COc1ccc(N2CC(C(=O)Nc3nc4ccc(F)cc4s3)CC2=O)c(OC)c1 (stereo unspecified) | 8 | 4 | 0 | -1 | 2
C=C(C)[C@@H]1CC2=C(OC)C(CC=C(C)C)(CC=C(C)C)C(=O)C(C(=O)c3ccccc3)=C2O1 | -1 | -2 | nt | -2 | 0
COc1ccc2nc3cc(Cl)ccc3c(C#N)c2c1 | -2 | 1 | 1 | -1 | 1
COc1cccc(/C=N/NC(=O)CN(CCc2ccccc2)S(=O)(=O)c2ccc(NC(C)=O)cc2)c1 | -1 | -2 | -1 | 0 | 0
CCOC(=O)C1CSCCS(=O)(=O)N1Cc1cccc(Cl)c1 (stereo unspecified) | 2 | -1 | nt | -1 | -1
O=C(NCc1ccc(F)cc1)c1cc(C2CCCN(C(=O)c3ccccn3)C2)on1 (stereo unspecified) | 0 | 0 | nt | -1 | 1
Cc1ccc2nc(-c3ccncc3)c(NC3CCCC3)n2c1 | 1 | -1 | 5.0* | -1 | -1
COC(=O)[C@]12C[C@H](CC(=O)NCc3ccc(C)o3)C(=O)N(CCc3ccc(OC)c(OC)c3)C1=C[C@H](C(C)(C)C)O[C@@H]2C | -1 | -2 | nt | -1 | -1
Cc1nn(Cc2c(F)c(F)c(F)c(F)c2F)c(C)c1NC(=O)c1ccc(COc2cc(Cl)ccc2Cl)cc1 | 10 | 0 | 0 | 3.4* | 1
O=C(Nc1cc(-c2ccccc2)[nH]n1)c1ccc(Cl)cc1 | 10 | 5 | 3 | 1.7* | 1
COc1ccc(NC(=O)c2onc(C)c2Cl)cc1 | 8 | 5 | 1 | 0.9* | 2
CCOC(=O)CC[C@@]1(C(=O)OCC)C[C@@H](CC(=O)N2CCSCC2)C(=O)N2CCCC=C21 | 0 | -1 | nt | -1 | 0
O=c1cc(-c2ccco2)oc2ccccc12 | 1 | 0 | 3 | -1 | 0
Clc1ccc(Nc2nc3cccnc3s2)cc1 | 11* | 4 | 2 | 0 | 1
O=C(Nc1ccccc1F)c1ccc2nc(N3C(=O)CCC3=O)sc2c1 | 3 | 1 | 7.1* | -1 | 2
